PubChem BioAssay AID1233 (SRMLSC, 2008)
Potency and affinity values are given separately. Values without a mark were called inactive.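 How the source made its calls: active means a dose-response curve fit returns a half-maximal inhibitory concentration, extrapolated values included; inactive means the fit returns no such concentration.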

target: HMG-CoA reductase [Enterococcus faecalis] (UniProt Q9FD70); assay: inhibitors of E. faecalis class II HMGR, confirmation, biochemical, Enterococcus faecalis (AID 1233);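 further: 0% = full reaction carrier wells and 100% = background wells lacking mevalonate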; settings: purified E. faecalis HMGR, NADPH absorbance 340 nm kinetics; series mostly up to 100 µM; inhibition: at the top concentration

Row | SMILES | inhibition [%]
1 | O=C(/C(=C/c1ccc(Cl)cc1)c1nc2ccccc2[nH]1)c1ccccc1 | -2.1
2 | CCOC(=O)C(CC)n1cnc2c(nnn2-c2ccc(OC)cc2)c1=O (stereo not drawn) | -3.04
3 | COc1cc2c(cc1OC)C(C(=O)Nc1ccc3c(c1)OCCO3)C(c1cccnc1)N(C)C2=O (stereo not drawn) | -2.25
4 | CC1CCN(c2cc(N)c(Cl)cc2[N+](=O)[O-])CC1 | -3.93
5 | COc1ccc(N2CCN(C(=O)C3CCC(Cn4c(=S)[nH]c5ccccc5c4=O)CC3)CC2)cc1 (stereo not drawn) | -4.08
6 | Cc1ccc(Cl)cc1N=C(N)N=C(N)N | -1.8
7 | Cc1ncc([N+](=O)[O-])n1CC(C)O (stereo not drawn) | -3.39
8 | COc1ccc(N2C(=O)C(CN3CCCCC3)C2c2ccccc2)cc1 (stereo not drawn) | -6.91
9 | Cc1ccc(S(=O)(=O)CCC(=O)NCCN2C(=O)S/C(=C\c3ccccc3)C2=O)cc1 | -4.26
10 | NC(=S)NNC(=O)c1cccc(Br)c1 | -10.2
11 | O=C(O)CCC(=O)NNC(=O)c1ccc(Br)cc1 | -1.69
12 | O=C(NCc1ccccc1Cl)c1cc([N+](=O)[O-])ccc1Cl | -4.55
13 | CCN1C(=O)/C(=C\C=C\c2ccccc2[N+](=O)[O-])SC1=S | -12.6
14 | CC(C)CNC(=O)CSc1ccc(Cl)cc1 | -5.13
15 | [O-]C1=N/[N+](=C/c2ccc(Cl)c(Cl)c2)CC1 | -2.55
16 | COc1ccc(Nc2nc3c(C)cccn3c(=O)c2C=NCc2ccccc2)cc1 | -3.33
17 | CC(C)(C)C1(O)CC(C(F)(F)F)=NN1C(=O)CCCc1ccccc1 (stereo not drawn) | 0.09
18 | O=C1NC(=O)/C(=C/C(=O)N2CCOCC2)S1 | -3.27
19 | Cc1nc2c([nH]1)C1(CCN(Cc3ccccc3)CC1)C(C#N)=C(N)O2 | 10.2

Row | SMILES | inhibition [%]
20 | NC(=O)CSc1nnc(-c2ccc([N+](=O)[O-])cc2)o1 | -0.33
21 | COc1ccc(-c2csc(N(CC3CCCO3)C(=O)c3ccco3)n2)cc1 (stereo not drawn) | 3.37
22 | CSc1ccccc1C(=O)NCc1ccccc1 | -2.21
23 | O=C(Cc1ccc2c(c1)CCCC2)Nc1ccccc1Cl | 2.77
24 | O=C(CN1CCC2(CC1)OCCO2)c1ccc2cc[nH]c2c1 | 1.36
25 | O=C(COC(=O)c1cc(S(=O)(=O)N2CCCCC2)ccc1N1CCOCC1)NC1CCS(=O)(=O)C1 (stereo not drawn) | -3.58
26 | COc1cc(C)nc(Oc2ccc(OCCOc3ccccc3)nn2)n1 | -3.5
27 | COc1ccc(C)cc1NC(=O)COC(=O)C1CCN(C(=O)c2ccc(Cl)cc2)CC1 | -3.39
28 | COC(=O)CC1COc2ccccc2N1C(=O)c1ccc(Br)cc1 (stereo not drawn) | -1.47
29 | COc1cc(OC)cc(C(=O)N[C@H](C(=O)OCn2nnc3ccccc3c2=O)C(C)C)c1 | 11.6
30 | COc1ccc(NC(=S)NCc2cccn2C)cc1 | -0.21
31 | COc1ccccc1/C=C/C(=O)OCC(=O)Nc1c(F)cccc1F | -14.5
32 | CCOC(=O)c1ccc(Nc2nc(C(=O)OCC)nc3ccccc23)cc1 | -2.7
33 | Cc1nn2c(C(F)(F)F)cc(-c3ccc(Cl)cc3)nc2c1C(=O)N1CCOCC1 | -4.39
34 | O=C(COC(=O)c1cccnc1)c1ccc(Cl)c(Cl)c1 | 2.21
35 | COC1(OC)N=C(NC(=O)Nc2ccccc2)C2(C#N)C(c3ccccc3)C12C#N (stereo not drawn) | -1.26
36 | CCNC(=O)NC(=O)C(C)OC(=O)c1ccc(-n2nc(SC)sc2=S)cc1 (stereo not drawn) | -5.23
37 | Cc1nnc(SCc2c(Cl)cccc2Cl)n(N)c1=O | -3.37
38 | Cc1ccc(S(=O)(=O)N2CCN(C(=O)CSc3nnc(-c4ccco4)o3)CC2)cc1 | -0.58
